Our source for the growth inhibition values is PubChem BioAssay (NCI).

About 79,000 compounds went through this panel and 15% of them were active in at least one assay; those are over-represented in the sample as a whole. Values without a mark were called inactive. Active and inactive are the calls of the source. Rule as the data show it: active = growth inhibition above about 70%; inactive = the rest. Where a SMILES comes first, the peptide text is derived from it. The star is where a group is joined. OSu = O=C1CCC(=O)N1O*; OBn = c1ccc(CO*)cc1; Bn = c1ccc(C*)cc1

A short description of experiment [1]: NCI Yeast Anticancer Drug Screen. Data for the rad50 strain (AID 155).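 Also: 0% = growth of vehicle-only cultures of the same strain.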 To be noted: S. cerevisiae rad50 strain growth inhibition, stronger effect = higher value. The method in brief: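 Relative growth inhibition (compound vs vehicle) was measured in yeast with a defined repair-gene alteration.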
Experiment [2] is described as follows: NCI Yeast Anticancer Drug Screen. Data for the mec2-1 strain (AID 157). To be noted: S. cerevisiae mec2-1 strain, stronger effect = higher value. In outline: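 Strain: mec2-1 (DNA repair/cell cycle alteration). Compound exposure, then growth measured; inhibition expressed relative to vehicle.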
The nature of experiment [3]: NCI Yeast Anticancer Drug Screen. Data for the sgs1 mgt1 strain (AID 161).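 Also: 0% = growth of cultures given vehicle only.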 As to conditions: S. cerevisiae sgs1 mgt1 strain, stronger effect = higher value. The method in brief:
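Read-out: growth inhibition vs vehicle controls. Cells: mutant yeast strain deficient in DNA damage repair.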

A short description of experiment [4]: NCI Yeast Anticancer Drug Screen. Data for the cln2 rad14 strain (AID 165).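 Also: 0% = growth equal to vehicle treated cultures.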 As to conditions: S. cerevisiae cln2 rad14 strain, stronger effect = higher value. In outline: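 Compounds are applied to the cln2 rad14 yeast strain, and growth is then compared with that of vehicle-treated cultures to give inhibition.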
Experiment [5] in a line: NCI Yeast Anticancer Drug Screen. Data for the bub3 strain (AID 167). As to conditions: S. cerevisiae bub3 mutant strain, stronger effect = higher value. In outline: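 Screening used yeast with an engineered genetic alteration affecting cell cycle control. Compound-exposed cultures were compared with vehicle cultures, and reduced growth was taken as inhibition.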
Experiment [6] in a line: NCI Yeast Anticancer Drug Screen. Data for the mlh1 rad18 strain (AID 175). As to conditions: S. cerevisiae mlh1 rad18 strain growth inhibition, stronger effect = higher value. In outline: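 Read-out is yeast growth inhibition, calculated against vehicle-only controls. The compound was applied to a strain engineered with DNA damage repair alterations.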
Where [7] appears, read: at 5.0 µM (retest, dose inferred, filed as 0.5).
The mark [8] stands for this setting: at 50.0 µM (retest, dose inferred, filed as 5.0).

For `Cc1c2ccncc2c(C)c2c1[nH]c1ccc(OCCN(C)C)cc12`, the growth inhibition in experiment [1] (setting [7]) was 28%; in experiment [1] (setting [8]), 93% (active); in experiment [1] (at 50.0 µM), 99% (active); in experiment [2] (setting [7]) it was 5%; in experiment [2] (setting [8]), 43%; in experiment [2] (at 50.0 µM) it was 77.3% (active). Besides, the growth inhibition in experiment [3] (setting [7]) is 5%; in experiment [3] (setting [8]), 53%; in experiment [3] (at 50.0 µM), 93.3% (active); in experiment [4] (setting [7]), 7%; in experiment [4] (setting [8]), 40%; in experiment [4] (at 50.0 µM), 71.8% (active). In addition, the growth inhibition in experiment [5] (setting [7]) was 4%; in experiment [5] (setting [8]), 32%; in experiment [5] (at 50.0 µM), 88.9% (active); in experiment [6] (setting [7]) it was 7%; in experiment [6] (setting [8]), 51%; in experiment [6] (at 50.0 µM), 96.3% (active).
Regarding `Cc1ccccc1C1c2c(C)cccc2C(=O)CC1CC(=O)O` (stereo not given), the growth inhibition was 4% in experiment [1] (setting [7]); 60% in experiment [1] (setting [8]); 58% in experiment [1] (at 50.0 µM); 1% in experiment [2] (setting [7]); 72% (active) in experiment [2] (setting [8]); 81.5% (active) in experiment [2] (at 50.0 µM). The growth inhibition in experiment [3] (setting [7]) was -1%; in experiment [3] (setting [8]), 75% (active); in experiment [3] (at 50.0 µM), 82.3% (active); in experiment [4] (setting [7]), -41%; in experiment [4] (setting [8]) it was 70% (active); in experiment [4] (at 50.0 µM), 13.3%. Also, the growth inhibition was 6% in experiment [5] (setting [7]); 67% in experiment [5] (setting [8]); 70% (active) in experiment [5] (at 50.0 µM); 8% in experiment [6] (setting [7]); 83% (active) in experiment [6] (setting [8]); 81.6% (active) in experiment [6] (at 50.0 µM).
As for `CC(=O)Nc1ccc(C#N)c2ccccc12`, the growth inhibition in experiment [1] (setting [7]) is 43%; in experiment [1] (setting [8]), 33%; in experiment [1] (at 50.0 µM) it was 40.4%; in experiment [2] (setting [7]), 42%; in experiment [2] (setting [8]), 33%; in experiment [2] (at 50.0 µM), 35.8%. For the same molecule, the growth inhibition in experiment [3] (setting [7]) was 0%; in experiment [3] (setting [8]), 29%; in experiment [3] (at 50.0 µM), 23.1%; in experiment [4] (setting [7]), 41%; in experiment [4] (setting [8]) it was 34%; in experiment [4] (at 50.0 µM), 7.4%. Further, the growth inhibition in experiment [5] (setting [7]) was 21%; in experiment [5] (setting [8]), 44%; in experiment [5] (at 50.0 µM) it was 40.8%; in experiment [6] (setting [7]), 35%; in experiment [6] (setting [8]), 35%; in experiment [6] (at 50.0 µM), 19.4%.
Consider `C=C1C(=O)O[C@H]2C3C(=C(C)CC[C@@H]12)C(=O)[C@@H]1OC31C` (stereo not given in full), for which the growth inhibition in experiment [1] (setting [7]) is 22%; in experiment [1] (setting [8]) it was 49%; in experiment [1] (at 50.0 µM) it was 36.8%; in experiment [2] (setting [7]), 16%; in experiment [2] (setting [8]), 52%; in experiment [2] (at 50.0 µM), 37.2%. Moreover, the growth inhibition in experiment [3] (setting [7]) was 35%; in experiment [3] (setting [8]), 74% (active); in experiment [3] (at 50.0 µM), 46%; in experiment [4] (setting [7]) it was 19%; in experiment [4] (setting [8]) it was 51%; in experiment [4] (at 50.0 µM), 34%. Further, the growth inhibition in experiment [5] (setting [7]) is 21%; in experiment [5] (setting [8]), 60%; in experiment [5] (at 50.0 µM), 23.9%; in experiment [6] (setting [7]), 19%; in experiment [6] (setting [8]), 62%; in experiment [6] (at 50.0 µM), 46.2%.
For `CCCCN1CCN(c2ccc([N+](=O)[O-])c3no[n+]([O-])c23)CC1`, the growth inhibition in experiment [1] (setting [7]) was 97% (active); in experiment [1] (setting [8]), 99% (active); in experiment [1] (at 50.0 µM), 90.5% (active); in experiment [2] (setting [7]), 94% (active); in experiment [2] (setting [8]) it was 99% (active); in experiment [2] (at 50.0 µM), 93.2% (active). The growth inhibition is 90% (active) in experiment [3] (setting [7]); 99% (active) in experiment [3] (setting [8]); 90.2% (active) in experiment [3] (at 50.0 µM); 43% in experiment [4] (setting [7]); 98% (active) in experiment [4] (setting [8]); 88.2% (active) in experiment [4] (at 50.0 µM). The growth inhibition was 58% in experiment [5] (setting [7]); 98% (active) in experiment [5] (setting [8]); 91.2% (active) in experiment [5] (at 50.0 µM); 96% (active) in experiment [6] (setting [7]); 99% (active) in experiment [6] (setting [8]); 90.5% (active) in experiment [6] (at 50.0 µM).
With `COc1ccc(C(=O)Nc2ccccc2[N+](=O)[O-])cc1`, the growth inhibition was -6% in experiment [1] (setting [7]); 7% in experiment [1] (setting [8]); -1.15% in experiment [1] (at 50.0 µM); -16% in experiment [2] (setting [7]); -23% in experiment [2] (setting [8]); 8.3% in experiment [2] (at 50.0 µM). Moreover, the growth inhibition in experiment [3] (setting [7]) was -13%; in experiment [3] (setting [8]), -11%; in experiment [3] (at 50.0 µM), 10.4%; in experiment [4] (setting [7]), -14%; in experiment [4] (setting [8]), 5%; in experiment [4] (at 50.0 µM), 48.5%. Further, the growth inhibition in experiment [5] (setting [7]) is -15%; in experiment [5] (setting [8]) it was 13%; in experiment [5] (at 50.0 µM) it was 19.2%; in experiment [6] (setting [7]), -13%; in experiment [6] (setting [8]), 0%; in experiment [6] (at 50.0 µM) it was 16.2%.
Regarding `CCCCCC(/C=N/Nc1nc(C)cc(=O)[nH]1)=C\c1ccccc1`, the growth inhibition in experiment [1] (setting [7]) is 9%; in experiment [1] (setting [8]), 45%; in experiment [1] (at 50.0 µM), 31.3%; in experiment [2] (setting [7]) it was -1%; in experiment [2] (setting [8]), 50%; in experiment [2] (at 50.0 µM) it was 30.8%. Also, the growth inhibition in experiment [3] (setting [7]) was 3%; in experiment [3] (setting [8]) it was 81% (active); in experiment [3] (at 50.0 µM), 29.9%; in experiment [4] (setting [7]), 3%; in experiment [4] (setting [8]), 39%; in experiment [4] (at 50.0 µM), 44.1%. For the same molecule, the growth inhibition in experiment [5] (setting [7]) is -1%; in experiment [5] (setting [8]), 83% (active); in experiment [5] (at 50.0 µM), 53%; in experiment [6] (setting [7]), -8%; in experiment [6] (setting [8]), 37%; in experiment [6] (at 50.0 µM) it was 70.5% (active).
On to `Oc1ccccc1C(c1cc2c(cc1O)OCO2)N1CCOCC1` (stereo not given), for which the growth inhibition in experiment [1] (setting [7]) was -23%; in experiment [1] (setting [8]), 99% (active); in experiment [1] (at 50.0 µM), 87.3% (active); in experiment [2] (setting [7]) it was -28%; in experiment [2] (setting [8]), 100% (active); in experiment [2] (at 50.0 µM) it was 88.7% (active). Further, the growth inhibition is -51% in experiment [3] (setting [7]); 99% (active) in experiment [3] (setting [8]); 89.8% (active) in experiment [3] (at 50.0 µM); -12% in experiment [4] (setting [7]); 99% (active) in experiment [4] (setting [8]); 91% (active) in experiment [4] (at 50.0 µM). The growth inhibition was -34% in experiment [5] (setting [7]); 99% (active) in experiment [5] (setting [8]); 91.3% (active) in experiment [5] (at 50.0 µM); 1% in experiment [6] (setting [7]); 99% (active) in experiment [6] (setting [8]); 91.9% (active) in experiment [6] (at 50.0 µM).
In the case of `COc1cc(CNC(=O)CCCCCCCCCCSC#N)ccc1O`, the growth inhibition in experiment [1] (setting [7]) is 6%; in experiment [1] (setting [8]) it was 59%; in experiment [1] (at 50.0 µM), 82.1% (active); in experiment [2] (setting [7]) it was 5%; in experiment [2] (setting [8]) it was 43%; in experiment [2] (at 50.0 µM), 85.2% (active). Besides, the growth inhibition in experiment [3] (setting [7]) is 7%; in experiment [3] (setting [8]), 77% (active); in experiment [3] (at 50.0 µM) it was 83.6% (active); in experiment [4] (setting [7]), 1%; in experiment [4] (setting [8]) it was 76% (active); in experiment [4] (at 50.0 µM), 81% (active). Further, the growth inhibition in experiment [5] (setting [7]) was 0%; in experiment [5] (setting [8]) it was 82% (active); in experiment [5] (at 50.0 µM), 86.7% (active); in experiment [6] (setting [7]) it was 20%; in experiment [6] (setting [8]) it was 73% (active); in experiment [6] (at 50.0 µM), 81.2% (active).
In the case of `CC(C)CC(NC(=O)C(N)CCC(=O)OCc1ccccc1)C(=O)NC(COCc1ccccc1)C(=O)NC(Cc1ccccc1)C(=O)ON1C(=O)CCC1=O` (stereo not given) (H-E(OBn)LS(Bn)F-OSu; configuration not given here), the growth inhibition in experiment [1] (setting [7]) is 54%; in experiment [1] (setting [8]), 66%; in experiment [1] (at 50.0 µM), 81.7% (active); in experiment [2] (setting [7]) it was 48%; in experiment [2] (setting [8]) it was 74% (active); in experiment [2] (at 50.0 µM), 84.6% (active). Further, the growth inhibition is 48% in experiment [3] (setting [7]); 81% (active) in experiment [3] (setting [8]); 83.1% (active) in experiment [3] (at 50.0 µM); 41% in experiment [4] (setting [7]); 71% (active) in experiment [4] (setting [8]); 86.7% (active) in experiment [4] (at 50.0 µM). Also, the growth inhibition is 42% in experiment [5] (setting [7]); 81% (active) in experiment [5] (setting [8]); 80.8% (active) in experiment [5] (at 50.0 µM); 60% in experiment [6] (setting [7]); 79% (active) in experiment [6] (setting [8]); 79% (active) in experiment [6] (at 50.0 µM).
